According to PubChem BioAssay (Tox21):
“And” between values parts separate entries of the source, which are not always exact repeats. Equal values may be shown once. Records with an inconclusive call do not appear. The source made the active and inactive calls. Unless noted, calls follow the shape of the dose curve; as a rule, active = well fitted curve in the direction sought with a large enough effect in the repeat runs; inconclusive = weak or mixed curves; inactive = no such curve, though single readings can be large; an effect the other way counts as inactive or inconclusive.

Tests used:
[1] = qHTS assay to identify small molecule antagonists of the androgen receptor (AR) signaling pathway - cell viability counter screen (AID 743033; also: nearly all actives have a fitted effect of over 45% in size)
[2] = qHTS assay to identify small molecule antagonists of the androgen receptor (AR) signaling pathway using the MDA cell line - cell viability counter screen (AID 743041; also: nearly all actives have a fitted effect of over 45% in size)
Outline: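 Viability counter screen run alongside the AR antagonist reporter: cells seeded 5 h before compound, R1881 added, 16 h incubation at 37C without CO2, fluorescent CellTiter-Fluor signal quantified.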

[3] = qHTS assay to identify small molecule antagonists of the thyroid receptor (TR) signaling pathway - cell viability counter screen (AID 743064); also: nearly all actives have a fitted effect of over 50% in size
Outline: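 GH3.TRE-Luc rat pituitary cells dosed after 4 hr plating, co-stimulated with T3 at 1 nM final, incubated 23.5 h at 37 C. Viability measured in the same wells by CellTiter-Fluor fluorescence after 30 min further at 37 C.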

[4] = qHTS assay to identify small molecule antagonists of the thyroid receptor (TR) signaling pathway (AID 743065); also: nearly all actives have a fitted effect of over 55% in size
Outline: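 GH3.TRE-Luc rat pituitary cells carrying two TR response elements driving luciferase were plated for 4 h, given compound plus 1 nM T3 (final), and incubated 23.5 h at 37 C. ONE-Glo luminescence measured reporter inhibition; CellTiter-Fluor fluorescence tracked cytotoxicity.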

[5] = test system: thyroid hormone receptor (rat, GH3 cells); experiment: qHTS assay to identify small molecule agonists of the thyroid receptor (TR) signaling pathway (AID 743066; calls by dose curve)
[6] = qHTS assay to identify small molecule antagonists of the estrogen receptor alpha (ER-alpha) signaling pathway - cell viability counter screen (AID 743074; calls by dose curve;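 also: HEK293 cells carrying ER-alpha-UAS-bla reporter stimulated with 17beta-estradiol; nearly all actives have a fitted effect of over 45% in size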)
[7] = qHTS assay to identify small molecule antagonists of the estrogen receptor alpha (ER-alpha) signaling pathway using the BG1 cell line - cell viability counter screen (AID 743081);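 also: compound given together with 17beta-estradiol as the ER stimulus; nearly all actives have a fitted effect of over 45% in size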
[8] = qHTS assay to identify small molecule that activate the aryl hydrocarbon receptor (AhR) signaling pathway - cell viability counter screen (AID 743086)
Outline: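 HepG2-AhR-luc (HG2L7.5c1) cells, 4000/well, were preincubated 5 h at 37C, exposed to compound in qHTS format for 24 hr at 37C, then given CellTiter-Fluor for 30 min; viability was read as fluorescence in the reporter wells.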

[9] = qHTS assay to identify small molecule antagonists of the estrogen related receptor (ERR) signaling pathway from Tox21 library - cell viability counter screen (AID 1224834); also: nearly all actives have a fitted effect of over 30% in size
Outline: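 ERR reporter cells were plated 6 h before compound addition, then exposed to test compounds in DMSO for 17.5 h at 37 C. Viability was read as CellTiter-Fluor fluorescence after a 30-minute incubation at 37 C.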

[10] = qHTS assay to identify small molecule antagonists of the estrogen related receptor signaling pathway with the pleiotropic PPARgamma coactivator (PGC) from Tox21 10K library - cell viability counter screen (AID 1224840; active = well fitted cell-killing curve with a large enough effect in the repeat runs, not every such curve was filed as active; also: nearly all actives have a fitted effect of over 40% in size)
Outline: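 PGC/ERR cells were seeded at 2,000 cells/well and left 6 hours at 37 C/5% CO2 before pin-tool addition of compounds in DMSO. After 17.5 hours at 37 C, CellTiter-Fluor was added and fluorescence read 30 minutes later.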

[11] = qHTS assay to identify small molecule antagonists of the estrogen related receptor signaling pathway with the pleiotropic PPARgamma coactivator (PGC) from Tox21 10K library (AID 1224841; call rule not given here; also: actives are mostly falling curves and most rising ones were filed inactive; nearly all actives have a fitted effect of over 50% in size)
Outline: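 PGC/ERR reporter cells were seeded at 2,000 cells/well and held 6 hours at 37 C/5% CO2 before pin-tool addition of compounds in DMSO. After 18 hours at 37 C, One-Glo was added and luminescence read after 30 minutes at room temperature.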

[12] = qHTS assay to identify small molecule agonists of the estrogen related receptor signaling pathway with the pleiotropic PPARgamma coactivator (PGC) from Tox21 10K library (AID 1224842); also: nearly all actives have a fitted effect of over 15% in size
Outline: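 PGC/ERR reporter cells (NTP line) were seeded 2,000 per well, rested 6 h at 37 C/5% CO2, then pin-dosed with compounds in DMSO for 18 h at 37 C; luciferase read by One-Glo luminescence after 30 min at room temperature.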

[13] = qHTS assay to identify small molecule antagonists of the estrogen related receptor (ERR) signaling pathway from Tox21 library (AID 1224848); also: nearly all actives have a fitted effect of over 50% in size
Outline: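 Screening used an ERR reporter line supplied by NTP, exposed for 18 h at 37 C to library compounds delivered in DMSO. Signal was luciferase luminescence developed with ONE-Glo at room temperature for 30 min.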

[14] = qHTS assay to identify small molecule agonists of the estrogen related receptor (ERR) signaling pathway from Tox21 library (AID 1224849; calls by dose curve; also: nearly all actives have a fitted effect of over 15% in size); details: ERR reporter cell line, ONE-Glo luciferase, 18 h
Outline: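 ERR reporter cell line (NTP) seeded, rested 6 h at 37 C/5% CO2, then pinned with Tox21 compounds in DMSO. After 18 h at 37 C, ONE-Glo luciferase luminescence was read following 30 min at room temperature.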

[15] = qHTS assay to identify small molecule antagonists of the estrogen receptor alpha (ER-alpha) signaling pathway using the BG1 cell line in the presence of 0.1 nM 17-beta-estradiol - cell viability counter screen (AID 1259241); also: nearly all actives have a fitted effect of over 40% in size
Outline: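 VM7Luc4E2 cells (endogenous full-length ER-alpha, 4xERE-luciferase), cultured 5 days in charcoal-stripped serum, exposed to compounds with 0.1 nM 17beta-estradiol (final) for 22 hr at 37C. Viability read in same wells as live-cell protease fluorescence after 30 min.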

[16] = qHTS assay to identify small molecule antagonists of the androgen receptor (AR) signaling pathway using the MDA cell line in the presence of 0.5 nM R1881 - cell viability counter screen (AID 1259242); also: nearly all actives have a fitted effect of over 45% in size
Outline: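 MDA-kb2 cells (human breast carcinoma, stably carrying MMTV-luciferase reporter) were exposed to compounds with 0.5 nM R1881 (final) for 16 hr at 37C, 0% CO2; viability then read as live-cell protease fluorescence (CellTiter-Fluor, 30 min) in the same wells.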

[17] = qHTS assay to identify small molecule phospholipidosis (PLD) inducers (AID 1259344; active = well fitted curve in the direction sought with a large enough effect; an effect the other way counts as inactive or inconclusive)
Outline: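 HepG2 cells grown on collagen I take up LipidTOX Red while exposed to compound for 24 h; after fixation they are imaged at 20x and pit metrics are extracted.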

[18] = target: Nuclear receptor subfamily 1 group I member 2 (Homo sapiens) (UniProt O75469); experiment: Human pregnane X receptor (PXR) small molecule agonists, qHTS assay (AID 1346982); also: nearly all actives have a fitted effect of over 35% in size
Sequence of Nuclear receptor subfamily 1 group I member 2 (Homo sapiens) (O75469 whole entry, looked up): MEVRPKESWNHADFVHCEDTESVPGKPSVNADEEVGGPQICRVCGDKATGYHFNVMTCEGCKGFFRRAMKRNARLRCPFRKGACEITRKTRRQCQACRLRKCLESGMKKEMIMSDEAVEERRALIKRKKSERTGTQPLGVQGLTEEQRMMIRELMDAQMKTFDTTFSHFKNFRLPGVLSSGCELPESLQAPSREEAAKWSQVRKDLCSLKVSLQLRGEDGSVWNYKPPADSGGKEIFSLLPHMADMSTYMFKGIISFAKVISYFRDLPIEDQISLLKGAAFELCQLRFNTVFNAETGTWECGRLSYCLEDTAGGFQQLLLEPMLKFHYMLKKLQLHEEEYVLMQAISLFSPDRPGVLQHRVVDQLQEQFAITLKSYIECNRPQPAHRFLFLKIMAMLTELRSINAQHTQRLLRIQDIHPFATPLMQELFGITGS
Outline: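 PXR-Luc HepG2 cells (CYP3A4 promoter-driven luciferase) were seeded in medium with 5% charcoal-stripped FBS, left 5 hr at 37 C, then exposed to compounds in DMSO for 24 hr. Luminescence was read after ONE-Glo addition.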

[19] = target: Acetylcholinesterase (Homo sapiens) (UniProt P22303); experiment: Acetylcholinesterase (AChE) small molecule antagonists: colormetric cell-based qHTS assay (AID 1347395; calls by dose curve; also: nearly all actives have a fitted effect of over 30% in size)
Sequence of Acetylcholinesterase (Homo sapiens) (P22303 whole entry, looked up): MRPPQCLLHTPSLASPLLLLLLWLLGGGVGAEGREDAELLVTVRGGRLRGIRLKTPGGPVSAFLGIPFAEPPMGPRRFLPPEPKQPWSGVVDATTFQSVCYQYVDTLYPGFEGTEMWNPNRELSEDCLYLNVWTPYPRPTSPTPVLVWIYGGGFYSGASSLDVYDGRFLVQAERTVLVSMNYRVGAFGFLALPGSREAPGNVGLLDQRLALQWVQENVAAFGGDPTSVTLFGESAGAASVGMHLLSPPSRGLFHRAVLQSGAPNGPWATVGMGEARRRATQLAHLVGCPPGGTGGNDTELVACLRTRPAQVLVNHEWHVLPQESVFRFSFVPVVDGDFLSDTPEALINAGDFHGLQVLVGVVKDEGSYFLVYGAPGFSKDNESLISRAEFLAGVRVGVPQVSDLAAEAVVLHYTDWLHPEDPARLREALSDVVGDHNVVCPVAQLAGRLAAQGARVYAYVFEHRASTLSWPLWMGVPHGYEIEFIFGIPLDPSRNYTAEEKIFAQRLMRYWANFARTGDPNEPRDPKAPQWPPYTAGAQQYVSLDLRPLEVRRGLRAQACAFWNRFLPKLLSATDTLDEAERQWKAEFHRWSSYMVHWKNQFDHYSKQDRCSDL
Outline: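 SH-SY5Y cells attached overnight, exposed to compound 30 min at 37 C, then given DTNB/acetylthiocholine; after 90 min at 37 C, colorimetric thiocholine read gives cellular AChE activity.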

[20] = target: Acetylcholinesterase (Homo sapiens) (UniProt P22303); experiment: Acetylcholinesterase (AChE) small molecule antagonists: enzyme-based qHTS assay (AID 1347397; calls by dose curve; also: nearly all actives have a fitted effect of over 55% in size); details: Potency: AChE enzyme activity inhibition; outcome: AChE enzyme activity inhibition
Outline: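 Human recombinant acetylcholinesterase; substrate acetylthiocholine; thiocholine quantified with DTNB (colorimetric). Compound preincubation 30 min RT; reaction 10 min RT.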

[21] = target: Acetylcholinesterase (Homo sapiens) (UniProt P22303); experiment: Acetylcholinesterase (AChE) small molecule antagonists: fluorescence cell-based qHTS assay (AID 1347398; calls by dose curve; also: nearly all actives have a fitted effect of over 50% in size); details: Potency: AChE activity; outcome: AChE activity
Outline: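 Thiocholine generated from acetylthiocholine by SH-SY5Y cell AChE is detected with Thiolite Green (Ex/Em 490/520 nm) after 40 min at room temperature, following 30 min compound pretreatment at 37 C.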

[22] = target: Acetylcholinesterase (Homo sapiens) (UniProt P22303); experiment: Acetylcholinesterase (AChE) small molecule antagonists: enzyme-based qHTS assay with human liver microsomes (AID 1347399; calls by dose curve; also: nearly all actives have a fitted effect of over 60% in size); details: Potency: qHTS inhibition; outcome: qHTS inhibition
Outline: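 Recombinant human AChE (50 mU/mL in the enzyme mix) and human liver microsomes (0.25 mg/mL final) were preincubated with compound and NADPH (0.25 mg/mL final) for 30 min at 37 C. Acetylthiocholine/DTNB was then added; thiocholine was read colorimetrically after 10 min at room temperature.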
% is scaled to controls: 0 for no effect and ±100 for the full control effect.

O=C(O)/C=C\C(=O)O
inactive: Potency [1] | Potency [2] | Potency [3] | Potency [4] | Potency [5] | Potency [6] | Potency [7] | Potency [8] | Potency [9] | Potency [10] | Potency [11] | Potency [12] | Potency [13] | activity change, positive = activation ([14]; at 42.5 µM (top of the series)) 6.09% | activity change, positive = activation ([14]; at 92.4 µM (top of the series)) 3.24% and 1.53% | Potency [15] | Potency [16] | Potency [17] | Potency [18] | Potency [19] | Potency [20] | Potency [21] | Potency [22]
